Test results published in PubChem BioAssay (Tox21).
Calls of active or inactive are those of the source. Unless noted, the call rests on the fitted dose curve; in most records, active means well fitted curve in the direction sought with a large enough effect in the repeat runs; inconclusive means weak or mixed curves; inactive means no such curve, though single readings can be large; an effect the other way counts as inactive or inconclusive.

Legend:
[1] = qHTS assay to identify small molecule antagonists of the thyroid receptor (TR) signaling pathway (AID 743065); further: nearly all actives have a fitted effect of over 55% in size; further: potency means the concentration at half of the fitted maximal effect
Summary of the method: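 GH3.TRE-Luc rat pituitary cells carrying two TR response elements driving luciferase were plated for 4 h, given compound plus 1 nM T3 (final), and incubated 23.5 h at 37 C. ONE-Glo luminescence measured reporter inhibition; CellTiter-Fluor fluorescence tracked cytotoxicity.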

[2] = target: Estrogen receptor (Homo sapiens) (UniProt P03372); test: qHTS assay to identify small molecule antagonists of the estrogen receptor alpha (ER-alpha) signaling pathway (AID 743069; active means well fitted curve in the direction sought with a large enough effect in the signal ratio in the repeat runs, not every such curve was filed as active; inconclusive means weak or mixed curves, or effect the other way; inactive means no such curve, though single readings can be large or run the other way; the % refers to the signal ratio)
Summary of the method: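 HEK293 cells stably carrying an ER-alpha-UAS-bla beta-lactamase reporter were pre-cultured overnight in 2% charcoal-stripped FBS medium. Test compounds in DMSO were added together with 17beta-estradiol for 18 hr at 37C. Read-out was fluorescence after 2 hr with LiveBLAzer B/G FRET substrate at room temperature.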

[3] = qHTS assay to identify small molecule antagonists of the estrogen receptor alpha (ER-alpha) signaling pathway - cell viability counter screen (AID 743074; calls by dose curve; further: nearly all actives have a fitted effect of over 45% in size)
[4] = target: Estrogen receptor (Homo sapiens) (UniProt P03372); test: qHTS assay to identify small molecule agonists of the estrogen receptor alpha (ER-alpha) signaling pathway (AID 743075; calls by dose curve; further: potency means the concentration at half of the fitted maximal effect)
[5] = target: Estrogen receptor (Homo sapiens) (UniProt P03372); test: qHTS assay to identify small molecule agonists of the estrogen receptor alpha (ER-alpha) signaling pathway using the BG1 cell line (AID 743079); further: nearly all actives have a fitted effect of over 20% in size; further: potency means the concentration at half of the fitted maximal effect
[6] = qHTS assay to identify small molecule antagonists of the estrogen receptor alpha (ER-alpha) signaling pathway using the BG1 cell line (AID 743080; calls by dose curve; further: series mostly up to about 70 µM; nearly all actives have a fitted effect of over 25% in size)
Summary of the method: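 Antagonist mode: compounds in DMSO were pinned onto BG1-Luc-4E2 cells alongside 17beta-estradiol agonist, incubated 21.5 h, and ERE-driven luciferase measured with ONE-Glo. Cytotoxicity was multiplexed using CellTiter-Fluor fluorescence.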

[7] = qHTS assay to identify small molecule antagonists of the estrogen receptor alpha (ER-alpha) signaling pathway using the BG1 cell line - cell viability counter screen (AID 743081);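 further: compound given together with 17beta-estradiol as the ER stimulus; series mostly up to about 70 µM; nearly all actives have a fitted effect of over 45% in size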
[8] = target: Aryl hydrocarbon receptor (Homo sapiens) (UniProt P35869); test: qHTS assay to identify small molecule that activate the aryl hydrocarbon receptor (AhR) signaling pathway (AID 743085);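 further: HG2L7.5c1 human HepG2 liver cells with stably integrated DRE-driven firefly reporter; series mostly up to about 70 µM; nearly all actives have a fitted effect of over 15% in size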
Summary of the method: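 HepG2 cells (HG2L7.5c1) stably carrying a firefly luciferase reporter driven by 20 dioxin responsive elements were exposed to compound for 24 h at 37C after a 5 h settling period; luminescence rise (ONE-Glo) indicated activation.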

[9] = qHTS assay for small molecule agonists of the antioxidant response element (ARE) signaling pathway - cell viability counter screen (AID 743203; calls by dose curve; further: nearly all actives have a fitted effect of over 55% in size; further: potency means the concentration at half of the fitted maximal effect)
Summary of the method: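 HepG2 cells carrying ARE-driven beta-lactamase; 2,000 cells/well; 5 hrs plating; compound pinned from DMSO; 16 hrs 37C/5% CO2; CellTiter-Glo added; 30 min RT; luminescence.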

[10] = qHTS assay for small molecule activators of the heat shock response signaling pathway - cell viability counter screen (AID 743209); further: nearly all actives have a fitted effect of over 50% in size
Summary of the method: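 Luminescence from CellTiter-Glo, added after the beta-lactamase FRET read, gave the viability signal. Cells were HSE-bla HeLa treated with DMSO-dissolved compounds for 5 h at 37 C following overnight plating.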

[11] = qHTS assay for small molecule activators of the heat shock response signaling pathway (AID 743210; active means well fitted activation curve with a large enough effect in the signal ratio in the repeat runs, with a control signal flat, not every such curve was filed as active; inconclusive means weak or mixed curves; the % refers to the signal ratio; further: series mostly up to about 63 µM)
Summary of the method: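 HSE-bla HeLa cells (beta-lactamase reporter under heat shock response elements) were exposed to compounds for 5 h at 37 C, then loaded with LiveBLAzer B/G FRET substrate for 2.5 h at room temperature before fluorescence reading.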

[12] = qHTS assay to identify small molecule agonists of the peroxisome proliferator-activated receptor delta (PPARd) signaling pathway - cell viability counter screen (AID 743211); further: nearly all actives have a fitted effect of over 55% in size; further: potency means the concentration at half of the fitted maximal effect
Summary of the method: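 PPARd-bla HEK293H cells (UAS-beta-lactamase reporter) were treated with compounds for 17 h at 37 C. Viability was then read in the same wells by CellTiter-Glo luminescence after 30 min at room temperature.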

Aromatase (Homo sapiens) = Aromatase (Homo sapiens) (UniProt P11511); test: qHTS assay to identify aromatase inhibitors (AID 743083); further: series mostly up to about 70 µM; nearly all actives have a fitted effect of over 55% in size
[13] = qHTS assay to identify aromatase inhibitors - cell viability counter screen (AID 743084)
[14] = qHTS assay to identify small molecule that activate the aryl hydrocarbon receptor (AhR) signaling pathway - cell viability counter screen (AID 743086);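 further: HepG2 liver cells carrying the AhR DRE luciferase reporter; series mostly up to about 70 µM; nearly all actives have a fitted effect of over 45% in size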
Summary of the method: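 HepG2-AhR-luc (HG2L7.5c1) cells, 4000/well, were preincubated 5 h at 37C, exposed to compound in qHTS format for 24 hr at 37C, then given CellTiter-Fluor for 30 min; viability was read as fluorescence in the reporter wells.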

[15] = qHTS assay to identify small molecule antagonists of the peroxisome proliferator-activated receptor gamma (PPARg) signaling pathway - cell viability counter screen (AID 743194); further: nearly all actives have a fitted effect of over 55% in size; further: potency means the concentration at half of the fitted maximal effect
Summary of the method: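 PPARg-UAS-bla HEK293H cells were plated, rested 5 h at 37 C, then treated with compounds plus rosiglitazone (50 nM final) for 17 h at 37 C; viability was then read by CellTiter-Glo luminescence after 30 min at room temperature.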

[16] = qHTS assay for small molecule agonists of the antioxidant response element (ARE) signaling pathway (AID 743202; active means well fitted activation curve with a large enough effect in the signal ratio in the repeat runs, not every such curve was filed as active; inconclusive means weak or mixed curves, or effect the other way; inactive means no such curve, though single readings can be large or run the other way; the % refers to the signal ratio; further: potency means the concentration at half of the fitted maximal effect)
Summary of the method: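 Read-out: LiveBLAzer B/G FRET substrate fluorescence after 2 h at room temperature, following 16 h compound treatment at 37 C of HepG2 cells carrying an ARE-driven beta-lactamase reporter.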

[17] = tested on: thyroid hormone receptor (rat, GH3 cells); test: qHTS assay to identify small molecule agonists of the thyroid receptor (TR) signaling pathway (AID 743066; calls by dose curve)
[18] = target: Peroxisome proliferator-activated receptor gamma (Homo sapiens) (UniProt P37231); test: qHTS assay to identify small molecule antagonists of the peroxisome proliferator-activated receptor gamma (PPARg) signaling pathway (AID 743191; calls by dose curve; further: series mostly up to about 63 µM; nearly all actives have a fitted effect of over 30% in size)
Summary of the method: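 GeneBLAzer PPARg UAS-bla HEK293H cells carrying a UAS-driven beta-lactamase reporter were plated at 3000 cells/well, preincubated 5 h at 37C, then given compound for 17 h at 37C; LiveBLAzer B/G FRET substrate was read after 1 h at room temperature.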

[19] = target: Peroxisome proliferator-activated receptor gamma (Homo sapiens) (UniProt P37231); test: qHTS assay to identify small molecule agonists of the peroxisome proliferator-activated receptor gamma (PPARg) signaling pathway (AID 743094; active means well fitted activation curve with a large enough effect in the signal ratio in the repeat runs, not every such curve was filed as active; inconclusive means weak or mixed curves, or effect the other way; inactive means no such curve, though single readings can be large or run the other way; the % refers to the signal ratio; further: potency means the concentration at half of the fitted maximal effect)
Summary of the method: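 Beta-lactamase FRET fluorescence was the read-out after a 1 h room-temperature substrate step, following 17 h compound treatment at 37C of HEK293H cells expressing a UAS-driven bla reporter responsive to PPARg.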

Measured: Potency

Chain of Peroxisome proliferator-activated receptor gamma (Homo sapiens) (P37231 whole entry, looked up): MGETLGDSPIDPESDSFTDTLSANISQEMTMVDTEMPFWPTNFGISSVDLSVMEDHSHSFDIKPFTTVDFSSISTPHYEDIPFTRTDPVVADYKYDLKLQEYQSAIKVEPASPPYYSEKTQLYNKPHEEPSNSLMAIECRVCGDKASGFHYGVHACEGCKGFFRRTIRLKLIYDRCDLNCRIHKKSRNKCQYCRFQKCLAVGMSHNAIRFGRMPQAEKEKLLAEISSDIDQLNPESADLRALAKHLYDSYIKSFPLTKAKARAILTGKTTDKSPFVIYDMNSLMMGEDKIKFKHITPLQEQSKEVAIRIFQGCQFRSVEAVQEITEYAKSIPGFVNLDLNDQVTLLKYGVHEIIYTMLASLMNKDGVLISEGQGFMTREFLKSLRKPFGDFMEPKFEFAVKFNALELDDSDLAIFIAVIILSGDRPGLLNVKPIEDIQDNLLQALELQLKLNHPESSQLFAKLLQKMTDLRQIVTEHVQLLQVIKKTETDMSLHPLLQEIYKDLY
Chain of Aryl hydrocarbon receptor (Homo sapiens) (P35869 whole entry, looked up): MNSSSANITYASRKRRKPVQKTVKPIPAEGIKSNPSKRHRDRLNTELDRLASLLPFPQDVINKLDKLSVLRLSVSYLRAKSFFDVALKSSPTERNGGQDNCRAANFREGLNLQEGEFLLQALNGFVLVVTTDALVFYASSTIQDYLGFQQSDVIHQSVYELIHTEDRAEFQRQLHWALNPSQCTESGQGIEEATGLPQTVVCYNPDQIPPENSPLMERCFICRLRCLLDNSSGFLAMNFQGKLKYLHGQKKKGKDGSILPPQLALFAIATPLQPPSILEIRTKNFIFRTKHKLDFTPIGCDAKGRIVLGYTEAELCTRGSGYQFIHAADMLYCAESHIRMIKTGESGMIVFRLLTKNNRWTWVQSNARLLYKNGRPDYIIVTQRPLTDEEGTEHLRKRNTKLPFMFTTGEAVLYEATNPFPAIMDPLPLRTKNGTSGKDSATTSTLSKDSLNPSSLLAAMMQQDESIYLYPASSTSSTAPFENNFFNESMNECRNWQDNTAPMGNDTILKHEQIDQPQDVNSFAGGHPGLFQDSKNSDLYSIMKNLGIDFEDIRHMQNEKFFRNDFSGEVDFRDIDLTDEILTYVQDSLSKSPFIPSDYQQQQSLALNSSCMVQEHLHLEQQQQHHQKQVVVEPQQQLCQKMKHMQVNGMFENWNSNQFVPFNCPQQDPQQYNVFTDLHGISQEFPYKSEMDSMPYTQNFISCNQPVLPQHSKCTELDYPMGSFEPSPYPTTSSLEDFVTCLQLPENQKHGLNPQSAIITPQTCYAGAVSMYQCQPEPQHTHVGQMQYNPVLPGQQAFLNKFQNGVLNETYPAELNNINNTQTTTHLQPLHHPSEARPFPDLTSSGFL
Chain of Estrogen receptor (Homo sapiens) (P03372 whole entry, looked up): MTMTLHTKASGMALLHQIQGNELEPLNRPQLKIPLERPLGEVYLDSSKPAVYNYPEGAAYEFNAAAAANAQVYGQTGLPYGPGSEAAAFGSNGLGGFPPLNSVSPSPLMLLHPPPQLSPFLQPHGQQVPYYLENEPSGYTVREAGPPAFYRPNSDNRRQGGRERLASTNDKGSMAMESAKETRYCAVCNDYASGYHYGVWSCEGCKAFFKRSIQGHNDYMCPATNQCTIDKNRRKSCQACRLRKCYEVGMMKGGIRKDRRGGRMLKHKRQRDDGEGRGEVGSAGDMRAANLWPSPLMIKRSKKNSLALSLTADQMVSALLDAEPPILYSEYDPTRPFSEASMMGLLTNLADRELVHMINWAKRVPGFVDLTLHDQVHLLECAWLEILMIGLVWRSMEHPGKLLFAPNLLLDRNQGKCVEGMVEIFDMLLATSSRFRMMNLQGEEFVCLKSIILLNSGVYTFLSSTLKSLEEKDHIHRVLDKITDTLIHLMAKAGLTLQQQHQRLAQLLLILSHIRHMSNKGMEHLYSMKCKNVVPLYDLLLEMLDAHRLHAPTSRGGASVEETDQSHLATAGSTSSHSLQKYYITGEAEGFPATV
Chain of Aromatase (Homo sapiens) (P11511 whole entry, looked up): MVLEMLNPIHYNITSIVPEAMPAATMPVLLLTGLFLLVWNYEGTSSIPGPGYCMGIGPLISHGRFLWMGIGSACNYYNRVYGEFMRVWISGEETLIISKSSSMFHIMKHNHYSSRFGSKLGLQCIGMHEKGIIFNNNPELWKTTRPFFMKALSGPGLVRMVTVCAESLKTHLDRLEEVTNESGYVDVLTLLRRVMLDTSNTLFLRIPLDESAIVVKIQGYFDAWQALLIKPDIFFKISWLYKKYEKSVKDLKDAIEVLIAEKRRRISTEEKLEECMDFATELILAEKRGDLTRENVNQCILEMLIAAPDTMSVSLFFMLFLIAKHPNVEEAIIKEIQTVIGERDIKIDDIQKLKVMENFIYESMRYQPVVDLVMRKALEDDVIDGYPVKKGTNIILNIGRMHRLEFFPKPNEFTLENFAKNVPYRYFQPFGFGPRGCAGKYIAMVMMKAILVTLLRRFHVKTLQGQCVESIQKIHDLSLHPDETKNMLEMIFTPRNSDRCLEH

OCCN1CCN(CCCN2c3ccccc3Sc3ccc(C(F)(F)F)cc32)CC1
inactive: [2] | [3] | [4] | [5] | [6] | [7] | [8] | [10] | [11]
active: [1] 6.68 µM | [9] 29.8 µM | [12] 26.6 µM

C#C[C@]1(O)CC[C@H]2[C@@H]3[C@H](C)CC4=C(CCC(=O)C4)[C@H]3CC[C@@]21C
active: [1] 26.6 µM | [4] 0.0134 µM [inconclusive] | [5] 0.0038 µM | [16] 23.7 µM
not listed: [2] | [11] | [12] | [17] | [18] | [19]
inactive: all other assays above

O=S(=O)(O)c1ccc(Nc2nc(Nc3ccc(/C=C/c4ccc(Nc5nc(Nc6ccc(S(=O)(=O)O)cc6)nc(N(CCO)CCO)n5)cc4S(=O)(=O)O)c(S(=O)(=O)O)c3)nc(N(CCO)CCO)n2)cc1
inactive: [1] | [17] | [5] | [6] | Aromatase (Homo sapiens) | [8] | [15] | [10] | [12]

c1ccc(C(O[C@@H]2CCCN(CCc3ccc4c(c3)OCO4)C2)c2ccccc2)cc1
inactive: [2] | [4] | [7] | [14] | [15] | [10]
active: [1] 30.6 µM | [9] 61.1 µM

C=CCCC(=O)/C=C/C1C(C)=CCCC1(C)C (stereo unspecified)
active: [1] 61.1 µM
not listed: [2] | [4] | [5] | [6] | [11] | Aromatase (Homo sapiens) | [13] | [19]
inactive: all other assays above

O=C1OC2(c3ccc(O)cc3Oc3cc(O)ccc32)c2ccc(N=C=S)cc21
not listed: [2] | [4] | [5] | [6] | [11] | [16] | [18] | [19]
inactive: all other assays above

O=C(/C=C/c1ccc(O)c(O)c1)O[C@@H](C(=O)O)[C@@H](OC(=O)/C=C/c1ccc(O)c(O)c1)C(=O)O
not listed: [2] | [4] | [5] | [6] | [8] | [11] | [16]
inactive: all other assays above

CCc1oc2ccccc2c1C(=O)c1cc(I)c(O)c(I)c1
inactive: [17] | [4] | [7] | [13] | [14] | [18] | [10]
active: [1] 21.1 µM | [19] 0.952 µM | [15] 13.3 µM | [9] 26.6 µM
